Results: PubChem BioAssay (Tox21)
Inconclusive results are not listed. Calls of active or inactive are those of the source. Unless noted, calls come from the whole dose curve.

Experiments:
[1] = Nuclear factor erythroid 2-related factor 2/antioxidant responsive element (Nrf2/ARE) small molecule agonists: qHTS cell viability counter screen in human keratinocytes (AID 1919968; active = well fitted curve in the direction sought with a large enough effect in the repeat runs; an effect the other way counts as inactive or inconclusive; note: nearly all actives have a fitted effect of over 55% in size; note: potency is the fitted concentration of half-maximal effect)
Summary of the method: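 After a 5 h attachment period, ARE-reporter keratinocytes were dosed with compounds in DMSO and then cultured 23 h at 37 C. Cell viability came from CellTiter-Fluor signal read after a further 1 h.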

[2] = biological target: Gonadotropin-releasing hormone receptor (Homo sapiens) (UniProt P30968); assay: Human gonadotropin-releasing hormone receptor (GnRHR) small molecule agonists, calcium flux assay in GnRHR-HEK293 cells (AID 1920063); note: nearly all actives have a fitted effect of over 35% in size
Summary of the method: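 We seeded human GnRHR-expressing HEK293 cells for 18 hours, loaded them with calcium dye for an hour at 37 C, added test compounds, and recorded fluorescence intensity kinetically for three minutes.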

[3] = G protein-coupled receptor (GPCR) small molecule agonists, calcium flux assay: HEK293 wild type cell line counter screen (AID 1920065)
Summary of the method: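 Calcium-sensitive dye, loaded 1 h at 37 C into cells cultured 18 h, reports compound-evoked calcium release as fluorescence (Ex/Em 480/540), measured over 3 min. Agonist mode; 15-point titrations, triplicate.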

[4] = p53 small molecule agonists, cell-based qHTS assay with rat liver microsomes (AID 1963578)
Summary of the method: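 Read-out is beta-lactamase reporter fluorescence (LiveBLAzer, 2 h, room temperature, dark) in p53RE-bla cells treated 16 h at 37 C with compound, rat liver microsomes and NADPH, both 0.5 mg/mL final.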

[5] = p53 small molecule agonists, cell-based qHTS assay with rat liver microsomes: qHTS cell viability counter screen (AID 1963580); note: nearly all actives have a fitted effect of over 45% in size
Summary of the method: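 HCT-116 p53RE-bla, 4,000 cells/well, 5 h pre-incubation; cpd + rat liver microsomes 0.5 mg/mL + NADPH 0.5 mg/mL (final); 16 h, 37 C; CellTiter-Glo, 30 min RT; luminescence.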

[6] = p53 small molecule agonists, cell-based qHTS assay: qHTS cell viability counter screen (AID 1963581); note: nearly all actives have a fitted effect of over 45% in size
Summary of the method: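 Following 5 h attachment, HCT-116 p53RE-bla cells took up compound for 16 h at 37 C; the reporter was read with B/G FRET substrate (2 h RT), and viability then via CellTiter-Glo ATP luminescence.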

[7] = p53 small molecule agonists, cell-based qHTS assay (AID 1963582; active = well fitted activation curve with a large enough effect in the signal ratio in the repeat runs, not every such curve was filed as active; the % refers to the signal ratio)
Summary of the method: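 In this cell-based concentration-response screen, a p53 response element drives beta-lactamase; cells received DMSO-borne compounds after 5 h culture and were incubated a further 16 h before FRET substrate development.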

[8] = biological target: 5-hydroxytryptamine receptor 2A (Homo sapiens) (UniProt P28223); assay: 5-hydroxytryptamine receptor 2A (HTR2A) small molecule antagonists, cell-based qHTS assay (AID 1963586); note: nearly all actives have a fitted effect of over 45% in size
Summary of the method: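 Antagonist-mode intracellular calcium assay: DOI (4 nM) added after 5 min compound pre-incubation at room temperature to dye-loaded HTR2A-CHO cells. Fluorescence followed for 3 min, sampled every second.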

[9] = biological target: 5-hydroxytryptamine receptor 2A (Homo sapiens) (UniProt P28223); assay: 5-hydroxytryptamine receptor 2A (HTR2A) small molecule agonists, cell-based qHTS assay (AID 1963587); note: nearly all actives have a fitted effect of over 30% in size
Summary of the method: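 Kinetic calcium-flux fluorescence (2 min, 1 sec intervals) after compound addition in agonist mode. HTR2A-CHO cells were cultured 18 h, then dye-loaded 1 h at 37 C.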

[10] = biological target: Muscarinic acetylcholine receptor M1 (Homo sapiens) (UniProt P11229); assay: Cholinergic receptor muscarinic 1 (CHRM1) small molecule antagonists, cell-based qHTS assay (AID 1963588); note: nearly all actives have a fitted effect of over 40% in size
Summary of the method: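 CHRM1-CHO calcium-flux assay, antagonist mode. Cells were seeded 18 h, dye-loaded 1 h at 37 C and given compound for 5 min at RT, then acetylcholine was added at 50nM. FDSS fluorescence was read 3 min; 15 concentrations, three runs.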

[11] = biological target: Muscarinic acetylcholine receptor M1 (Homo sapiens) (UniProt P11229); assay: Cholinergic receptor muscarinic 1 (CHRM1) small molecule agonists, cell-based qHTS assay (AID 1963589); note: nearly all actives have a fitted effect of over 35% in size
Summary of the method: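 Measures agonist-induced intracellular calcium rise. Stable human CHRM1 CHO line, 1 h dye load at 37 C, compounds from DMSO, kinetic fluorescence read.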

[12] = cAMP Responsive Elements (CRE) small molecule agonists, cell-based qHTS assay (AID 1963590)
Summary of the method: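 A CRE-responsive beta-lactamase reporter in HEK 293T cells was used. Treatment ran 3 h at 37 C; detection used LiveBLAzer B/G FRET substrate for 2 h at room temperature.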

[13] = cAMP Responsive Elements (CRE) small molecule antagonists, cell-based qHTS assay (AID 1963591; active = well fitted inhibition curve with a large enough effect in the signal ratio in the repeat runs, not every such curve was filed as active; the % refers to the signal ratio)
Summary of the method: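 HEK293T cells carrying a CRE-driven beta-lactamase reporter receive compound and NKH477 (0.25 uM final) for 3 h. Fluorescence from LiveBLAzer B/G FRET substrate is read after 2 h at room temperature.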

[14] = biological target: Beta-2 adrenergic receptor (Homo sapiens) (UniProt P07550); assay: Adrenergic beta2 receptor (ADRB2) small molecule antagonists, cell-based qHTS assay (AID 1963592); note: series mostly up to about 92 µM; nearly all actives have a fitted effect of over 50% in size
Summary of the method: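 Cells (CHO, stable ADRB2 overexpression) incubated 18-20hr at 37C; compounds added from DMSO; agonist mix (1nM isoproterenol, 100uM IBMX, 25uM Ro-20-1724) added; 0.5hr RT; d2-cAMP and anti-cAMP-cryptate added; 1hr RT; 665/615 nm read.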

[15] = biological target: D(2) dopamine receptor (Homo sapiens) (UniProt P14416); assay: Dopamine D2 receptor (DRD2) small molecule antagonists, cell-based qHTS assay (AID 1963595; active = well fitted inhibition curve with a large enough effect in the signal ratio in the repeat runs, with a control signal flat; the % refers to the signal ratio)
Summary of the method: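 Readout: HTRF cAMP, cAMP-d2 competing with cellular cAMP for anti-cAMP cryptate, read after 1 h. Cells: DRD2-HEK293. Conditions: 0.1 mM Ro20-1724, 12 nM quinpirole, 200 nM NKH477, 30 min RT.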

[16] = biological target: KiSS-1 receptor (Homo sapiens) (UniProt Q969F8); assay: Human kisspeptin (KISS1R) small molecule agonists, calcium flux assay in KISS1R-HEK293 cells (AID 1920064; active = well fitted curve in the direction sought with a large enough effect in the repeat runs; an effect the other way counts as inactive or inconclusive)
Summary of the method: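 Kinetic calcium assay, 1 s sampling over 3 min at Ex/Em 480/540, in HEK293 cells engineered with human KISS1R; compounds delivered in DMSO after 1 h dye loading.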

[17] = p53 small molecule agonists, cell-based qHTS assay with human liver microsomes: qHTS cell viability counter screen (AID 1963579); note: nearly all actives have a fitted effect of over 45% in size
Summary of the method: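 Cells carrying the p53 response-element beta-lactamase reporter are treated for 16 h at 37 C with test compounds in the presence of human liver microsomes and NADPH (both 0.5 mg/mL final); ATP-based CellTiter-Glo luminescence then reports viability.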

[18] = biological target: D(2) dopamine receptor (Homo sapiens) (UniProt P14416); assay: Dopamine D2 receptor (DRD2) small molecule agonists, cell-based qHTS assay (AID 1963594); note: nearly all actives have a fitted effect of over 35% in size
Summary of the method: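 cAMP accumulation in DRD2-HEK293 cells measured by HTRF after 1 h detection; compounds added 10 min before NKH477 (200nM […]) forskolin-analogue stimulation, 30 min at room temperature, with Ro20-1724 present at 0.1 mM final.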

[19] = p53 small molecule agonists, cell-based qHTS assay with human liver microsomes (AID 1963577)
Summary of the method: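 Compounds act here after metabolic activation: human liver microsomes and NADPH, both at 0.5 mg/mL final, were co-added to p53RE-bla cells. Incubation ran 16 h at 37 C, followed by LiveBLAzer detection.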

[20] = biological target: Beta-2 adrenergic receptor (Homo sapiens) (UniProt P07550); assay: Adrenergic beta2 receptor (ADRB2) small molecule agonists, cell-based qHTS assay (AID 1963593);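 note: CHO cells stably overexpressing human ADRB2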
Summary of the method: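 CHO cells stably over-expressing ADRB2 were plated overnight at 37C, then dosed with compounds plus a stimulation mix containing 100uM IBMX and 25uM Ro-20-1724 for 0.5hr at room temperature. cAMP was measured by HTRF competition, 1hr.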

Measured: Potency

Sequence of Beta-2 adrenergic receptor (Homo sapiens) (P07550 whole entry, looked up): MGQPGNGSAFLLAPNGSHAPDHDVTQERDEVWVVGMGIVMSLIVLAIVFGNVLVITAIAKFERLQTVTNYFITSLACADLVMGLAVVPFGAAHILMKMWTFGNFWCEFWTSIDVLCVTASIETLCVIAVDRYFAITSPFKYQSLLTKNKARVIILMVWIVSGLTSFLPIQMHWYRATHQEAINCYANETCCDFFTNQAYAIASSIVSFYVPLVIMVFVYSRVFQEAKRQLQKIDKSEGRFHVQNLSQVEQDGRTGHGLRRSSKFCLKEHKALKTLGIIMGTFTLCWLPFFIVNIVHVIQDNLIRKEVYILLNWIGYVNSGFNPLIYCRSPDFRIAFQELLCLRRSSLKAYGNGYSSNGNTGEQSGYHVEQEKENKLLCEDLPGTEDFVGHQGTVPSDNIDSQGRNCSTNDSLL
Sequence of 5-hydroxytryptamine receptor 2A (Homo sapiens) (P28223 whole entry, looked up): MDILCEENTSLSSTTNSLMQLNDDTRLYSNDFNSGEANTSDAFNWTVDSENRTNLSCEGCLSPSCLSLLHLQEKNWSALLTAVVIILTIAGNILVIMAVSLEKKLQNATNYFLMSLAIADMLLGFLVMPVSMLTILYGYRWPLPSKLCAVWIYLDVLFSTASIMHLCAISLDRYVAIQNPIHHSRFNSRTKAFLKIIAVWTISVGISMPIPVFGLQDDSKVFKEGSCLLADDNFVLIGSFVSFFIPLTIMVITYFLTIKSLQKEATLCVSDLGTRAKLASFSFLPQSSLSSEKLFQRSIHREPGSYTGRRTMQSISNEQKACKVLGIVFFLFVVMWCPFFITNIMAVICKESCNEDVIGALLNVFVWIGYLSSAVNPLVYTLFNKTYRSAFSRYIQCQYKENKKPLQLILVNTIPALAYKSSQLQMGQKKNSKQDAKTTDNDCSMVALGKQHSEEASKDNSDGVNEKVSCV
Sequence of KiSS-1 receptor (Homo sapiens) (Q969F8 whole entry, looked up): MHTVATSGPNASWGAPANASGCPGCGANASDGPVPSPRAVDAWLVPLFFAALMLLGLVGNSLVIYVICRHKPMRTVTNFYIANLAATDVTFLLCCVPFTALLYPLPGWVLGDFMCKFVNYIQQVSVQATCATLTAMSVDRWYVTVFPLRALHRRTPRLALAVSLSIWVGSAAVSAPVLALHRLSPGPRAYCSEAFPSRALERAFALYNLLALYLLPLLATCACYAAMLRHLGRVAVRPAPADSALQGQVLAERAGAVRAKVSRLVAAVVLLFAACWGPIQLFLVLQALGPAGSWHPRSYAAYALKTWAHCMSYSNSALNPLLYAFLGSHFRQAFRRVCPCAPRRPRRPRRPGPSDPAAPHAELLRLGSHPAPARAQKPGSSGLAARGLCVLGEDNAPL
Sequence of D(2) dopamine receptor (Homo sapiens) (P14416 whole entry, looked up): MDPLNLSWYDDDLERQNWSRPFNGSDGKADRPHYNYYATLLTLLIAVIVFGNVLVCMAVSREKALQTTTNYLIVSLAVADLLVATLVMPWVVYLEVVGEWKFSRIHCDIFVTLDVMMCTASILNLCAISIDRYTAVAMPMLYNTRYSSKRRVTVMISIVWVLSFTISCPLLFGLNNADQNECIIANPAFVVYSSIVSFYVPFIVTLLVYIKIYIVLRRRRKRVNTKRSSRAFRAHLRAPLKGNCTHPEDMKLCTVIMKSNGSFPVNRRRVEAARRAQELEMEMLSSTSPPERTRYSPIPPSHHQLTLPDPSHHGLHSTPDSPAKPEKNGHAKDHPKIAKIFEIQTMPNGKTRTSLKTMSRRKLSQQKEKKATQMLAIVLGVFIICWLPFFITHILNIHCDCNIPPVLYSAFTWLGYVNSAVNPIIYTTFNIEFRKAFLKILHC
Sequence of Muscarinic acetylcholine receptor M1 (Homo sapiens) (P11229 whole entry, looked up): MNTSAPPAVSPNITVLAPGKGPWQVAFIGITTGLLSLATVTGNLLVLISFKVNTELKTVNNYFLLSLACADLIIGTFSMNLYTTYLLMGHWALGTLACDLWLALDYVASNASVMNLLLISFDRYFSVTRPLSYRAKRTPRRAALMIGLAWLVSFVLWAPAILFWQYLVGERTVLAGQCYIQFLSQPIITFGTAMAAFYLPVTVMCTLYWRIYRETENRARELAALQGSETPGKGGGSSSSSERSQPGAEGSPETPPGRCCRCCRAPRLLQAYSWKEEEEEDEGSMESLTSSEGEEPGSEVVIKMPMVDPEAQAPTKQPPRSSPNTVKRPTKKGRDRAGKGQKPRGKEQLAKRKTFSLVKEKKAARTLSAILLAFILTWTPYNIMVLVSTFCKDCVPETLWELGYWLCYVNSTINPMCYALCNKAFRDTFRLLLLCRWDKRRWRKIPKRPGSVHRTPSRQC
Sequence of Gonadotropin-releasing hormone receptor (Homo sapiens) (P30968 whole entry, looked up): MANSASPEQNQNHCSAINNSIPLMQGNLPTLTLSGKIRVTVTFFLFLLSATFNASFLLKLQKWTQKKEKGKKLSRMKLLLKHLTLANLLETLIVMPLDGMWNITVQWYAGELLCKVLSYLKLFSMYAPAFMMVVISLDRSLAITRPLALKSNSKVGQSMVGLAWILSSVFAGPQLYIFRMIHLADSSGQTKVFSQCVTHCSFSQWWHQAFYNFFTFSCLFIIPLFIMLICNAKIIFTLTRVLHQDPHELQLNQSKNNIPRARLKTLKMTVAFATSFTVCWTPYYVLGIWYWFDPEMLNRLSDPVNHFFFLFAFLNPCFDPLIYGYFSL

C=C[Si]1(C)O[Si](C)(C=C)O[Si](C)(C=C)O[Si](C)(C=C)O1 (stereo not given)
not listed: [16] | [17] | [18] | [19] | [20]
inactive: all other assays above

Oc1ccc2ccccc2c1
not listed: [3] | [5] | [6] | [8] | [14] | [19] | [20]
inactive: all other assays above

Cc1cc(O)c(Cl)c(C)c1Cl
not listed: [3] | [5] | [8] | [13] | [17]
inactive: all other assays above

CC(C)c1ccccc1C(C)C
not listed: [3] | [4] | [12] | [18] | [19]
inactive: all other assays above

C/C(CC(C)C)=N\O
not listed: [3] | [15] | [19]
inactive: all other assays above

Cc1ccc(Cl)cc1N
not listed: [3] | [4] | [19] | [20]
inactive: all other assays above

C=C(C)C(=O)OCCOc1ccccc1
not listed: [4] | [7] | [8] | [13] | [16] | [19] | [20]
inactive: all other assays above

c1cc(C(c2ccc(OCC3CO3)cc2)c2ccc(OCC3CO3)cc2)ccc1OCC1CO1 (stereo not given)
active: [1] 27.3 µM
not listed: [4] | [5] | [7] | [12] | [13] | [14] | [16] | [20]
inactive: all other assays above

CS(=O)(=O)Nc1ccc([N+](=O)[O-])cc1Oc1ccccc1
not listed: [8] | [9] | [10] | [11] | [13] | [16]
inactive: all other assays above
